According to PubChem BioAssay (NCATS):
Values joined by “and” are separate entries in the source; they are usually repeats but may differ in a detail not shown here. Equal values may be shown once. Records with an inconclusive call do not appear. Active and inactive are the calls of the source. Calls come from the whole dose curve; as a rule, active = well fitted inhibition curve with a large enough effect; inconclusive = small, poorly fitted or top-dose-only effect; inactive = flat fitted curve, though single readings scatter.

How the values were obtained:
HEK293 = assay: Cytotoxic Profiling of Annotated Libraries Using Quantitative High-Throughput Screening (AID 1296008); details: Five cell lines viability, CellTiter-Glo ATP luminescence, 48-72 h; max response: active compounds read low; for max response: % is set by controls: 0 for no effect and ±100 for the full control effect
Procedure, shortened: (§1)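 Cytotoxicity was measured as CellTiter-Glo ATP luminescence, read after 10 min at room temperature. Compound treatment of the cells lasted 48 or 72 hr at 37 degrees Celsius in a qHTS format.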

KB-3-1 = assay: as above; details: Five cell lines viability, CellTiter-Glo ATP luminescence, 48-72 h; max response: active compounds read low
Procedure, shortened: as §1

MCC-13 = assay: qHTS assay to identify novel small-molecules to repurpose for Merkel cell carcinoma treatment (AID 1296009); details: MCC and control cell lines, CellTiter-Glo viability, 72 h; series mostly up to 46 µM
Procedure, shortened: (§2)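 Cell viability measured by CellTiter-Glo following 72 hr compound treatment at 37 degree celsius, with NPC and MIPE libraries tested in 8- and 11-point concentration series.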

MCC-26 = assay: as above; details: MCC and control cell lines, CellTiter-Glo viability, 72 h; series mostly up to 46 µM
Procedure, shortened: as §2

MKL-1 = assay: as above; details: MCC and control cell lines, CellTiter-Glo viability, 72 h; series mostly up to 46 µM
Procedure, shortened: as §2

MKL-2 = assay: as above; details: MCC and control cell lines, CellTiter-Glo viability, 72 h; series mostly up to 46 µM
Procedure, shortened: as §2

CRL-7250 = normal cell line; assay: Cytotoxic Profiling of Annotated Libraries Using Quantitative High-Throughput Screening (AID 1296008); details: Five cell lines viability, CellTiter-Glo ATP luminescence, 48-72 h; max response: active compounds read low; for max response: % is set by controls: 0 for no effect and ±100 for the full control effect
Procedure, shortened: as §1

NIH3T3 = assay: as above; details: Five cell lines viability, CellTiter-Glo ATP luminescence, 48-72 h; max response: active compounds read low
Procedure, shortened: as §1

HaCat [1] = assay: as above; details: Five cell lines viability, CellTiter-Glo ATP luminescence, 48-72 h; max response: active compounds read low
Procedure, shortened: as §1

HACAT [2] = assay: qHTS assay to identify novel small-molecules to repurpose for Merkel cell carcinoma treatment (AID 1296009); details: MCC and control cell lines, CellTiter-Glo viability, 72 h; at 44.8 µM (top of the series) unless noted
Procedure, shortened: as §2

HEK293T = assay: as above; details: MCC and control cell lines, CellTiter-Glo viability, 72 h; at 44.8 µM (top of the series) unless noted
Procedure, shortened: as §2

PAD = assay: qHTS profiling for inhibitors of Plasmodium falciparum proliferation (AID 504749); details: P. falciparum in erythrocytes, SYBR Green DNA, 72 h; series mostly up to 28.7 µM
Procedure, shortened: (§3)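 In a 72 h erythrocytic culture (37 C, humidified, 5% CO2) at 2.5% hematocrit and 0.3% starting parasitemia, compounds were tested; SYBR Green I in detergent lysis buffer stained parasite DNA overnight.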

PC49 = assay: as above; details: P. falciparum in erythrocytes, SYBR Green DNA, 72 h; series mostly up to 28.7 µM
Procedure, shortened: as §3

TAB165 = assay: as above; details: P. falciparum in erythrocytes, SYBR Green DNA, 72 h; series mostly up to 28.7 µM
Procedure, shortened: as §3
Note: nearly all actives have a fitted effect of over 60% in size.
Potency is the fitted concentration of half-maximal effect.

CC(=O)O[C@@H]1C(=O)O[C@@H]2[C@H]1OC(=O)[C@@H]2OC(C)=O
inactive: max response (HEK293) -3.32% | outcome (KB-3-1) | Potency (MCC-13) | Potency (MCC-26) | Potency (MKL-1) | Potency (MKL-2)

CC(C)=CCNc1ncnc2c1ncn2[C@@H]1O[C@H](CO)[C@@H](O)[C@H]1O
active: Potency (CRL-7250) 1.5 µM | Potency (NIH3T3) 7.5 µM | Potency (MCC-13) 8.41 µM | Potency (MKL-1) 1.68 µM | Potency (MKL-2) 0.944 µM

Oc1cccc2[nH]ccc12
inactive: max response (HEK293) 2.46% | max response (HaCat [1]) -5.11% | max response (NIH3T3) -6.12% | Potency (MCC-13) | Potency (MCC-26) | Potency (MKL-1) | Potency (MKL-2)

CC(C(O)c1ccccc1)N(C)CCOC(c1ccccc1)c1ccccc1 (stereo unspecified)
active: Potency (HEK293) 13 µM
inactive: max response (HaCat [1]) 2.35% | Potency (MCC-13) | Potency (MCC-26)

Cc1cc(C(C)(C)C)c(O)c(C(C)(C)C)c1
inactive: max response (HEK293) -3.94% | max response (KB-3-1) -9.85% | Potency (MCC-13) | Potency (MCC-26) | Potency (MKL-1) | Potency (MKL-2)

Nc1cccc2c(N)cccc12
active: Potency (HEK293) 34.4 µM | Potency (MCC-13) 38.6 µM | Potency (MKL-1) 6.11 µM | Potency (MKL-2) 1.93 µM
inactive: outcome (HaCat [1]) | max response (KB-3-1) 15.8% | outcome (HACAT [2]) inactive [at 92 µM]

CCN(CC)CCOc1ccc(/C(=C(\Cl)c2ccccc2)c2ccccc2)cc1
active: Potency (MKL-1) 23.7 µM
inactive: max response (CRL-7250) -10.3% and -19.3%

Cc1ncc([N+](=O)[O-])n1C
inactive: outcome (HEK293) | max response (NIH3T3) -19.7% | outcome (HEK293T) | Potency (MCC-13) | Potency (MCC-26) | Potency (MKL-1) | Potency (MKL-2)

Cc1nc(N)nc(N)c1-c1ccc(Cl)c(Cl)c1
active: Potency (HEK293) 1.06 µM | Potency (NIH3T3) 0.841 µM
inactive: Potency (MCC-26) | Potency (MKL-2)

CCC[C@H](N[C@@H](C)C(=O)N1[C@H](C(=O)O)C[C@@H]2CCCC[C@@H]21)C(=O)OCC
inactive: max response (HaCat [1]) 1.07% | max response (NIH3T3) -9.35% | Potency (MCC-13) | Potency (MCC-26) | Potency (MKL-1) | Potency (MKL-2)

NC(N)=NCCCCN=C(N)N
inactive: max response (KB-3-1) -9.65%

COC(=O)c1cc(Cl)ccc1NS(=O)(=O)C(F)(F)F
inactive: max response (HaCat [1]) -18% | max response (NIH3T3) -7.02% | Potency (MCC-13) | Potency (MCC-26) | Potency (MKL-1) | Potency (MKL-2)

CC(CC1c2ccccc2CCc2ccccc21)CN(C)C (stereo unspecified)
inactive: max response (HaCat [1]) 1.42% | Potency (MCC-13) | Potency (MKL-1)

O=C1NC(c2cccc([N+](=O)[O-])c2)=CCN1c1ccccc1O
inactive: max response (KB-3-1) -1.53%

COc1c(C)c2c(c(O)c1C/C=C(\C)CCC(=O)OCCN1CCOCC1)C(=O)OC2
inactive: max response (HaCat [1]) -40.9% | Potency (MKL-1) | Potency (MKL-2)
active: Potency (MCC-13) 0.944 µM

CN1CCCN(C(c2ccccc2)c2ccc(Cl)cc2)CC1 (stereo unspecified)
active: Potency (PAD) 5.62 µM | Potency (PC49) 5.01 µM | Potency (TAB165) 7.94 µM
inactive: max response (KB-3-1) 0.505%

CCOC(=O)N1CCC(n2c(=O)[nH]c3cc(Cl)ccc32)CC1
inactive: max response (HaCat [1]) -12.1% | max response (NIH3T3) 3.06% | Potency (MCC-13) | Potency (MCC-26) | Potency (MKL-1)

Cc1cccc(N(C)C(=S)Oc2ccc3c(c2)CCC3)c1
inactive: max response (HaCat [1]) -7.13% | max response (KB-3-1) -1.52% | max response (NIH3T3) -6.52% | Potency (MCC-13) | Potency (MCC-26) | Potency (MKL-1) | Potency (MKL-2)

O=C(OCC(O)CO)c1ccccc1Nc1ccnc2c(C(F)(F)F)cccc12 (stereo unspecified)
inactive: max response (HaCat [1]) -6.27% | max response (NIH3T3) -7.27% | Potency (MCC-13) | Potency (MCC-26)

COC(=O)C1=C(C)NC(COC(N)=O)=C(C(=O)OC(C)C)C1c1cccc(Cl)c1Cl (stereo unspecified)
inactive: max response (KB-3-1) 2.72% | Potency (MCC-13) | Potency (MCC-26) | Potency (MKL-1)
active: Potency (NIH3T3) 15 µM

C/C(=C(/OCCOc1ccc(Cl)cc1)c1ccc(Cl)cc1Cl)n1ccnc1
inactive: max response (NIH3T3) -25.5% | Potency (MCC-13) | Potency (MKL-1)

CC(C)(c1ccc(O)cc1)c1ccc(O)cc1
inactive: max response (HaCat [1]) -13.2% | max response (KB-3-1) -17.4% | Potency (MCC-13) | Potency (MCC-26) | Potency (MKL-1) | Potency (MKL-2)

C[N+](C)(C)CCO
inactive: max response (KB-3-1) -9.9% and -0.543%

COc1ccc(OC(=O)N(CC(=O)O)Cc2ccc(OCCc3nc(-c4ccccc4)oc3C)cc2)cc1
inactive: max response (HaCat [1]) -6.17% | max response (NIH3T3) 0.554% | Potency (MCC-13) | Potency (MCC-26) | Potency (MKL-1) | Potency (MKL-2)

Clc1ccc2c(c1)N=C(N1CCNCC1)c1ccccc1N2
inactive: max response (HaCat [1]) 2.45%

CC(C)C[C@H](NC(=O)CNC(=O)[C@H](Cc1ccc(O)cc1)NC(=O)[C@H](CO)NC(=O)[C@H](Cc1c[nH]c2ccccc12)NC(=O)[C@H](Cc1cnc[nH]1)NC(=O)[C@@H]1CCC(=O)N1)C(=O)N[C@@H](CCCN=C(N)N)C(=O)N1CCC[C@H]1C(=O)NCC(N)=O (stereo in doubt)
inactive: max response (KB-3-1) -12.3% | Potency (MCC-13) | Potency (MCC-26) | Potency (MKL-1) | Potency (MKL-2)
